Assay results reported in PubChem BioAssay (NCI).
About 79,000 compounds went through this panel and 15% of them were active in at least one assay; those are over-represented in the sample as a whole. Activity calls are given as the source filed them. No stated cut-off is given here; in the data, active means growth inhibition above about 70%; inactive means the rest. Where a SMILES comes first, the peptide text is derived from it. [ ]: non-standard residue; d: D form. The star is where a group is joined. ξ: configuration not given here. ξF = NC(Cc1ccccc1)C(=O)O; Cbz = O=C(OCc1ccccc1)*; Aib = CC(C)(N)C(=O)O; NHNH2 = NN*

What was measured:
[1] = NCI Yeast Anticancer Drug Screen. Data for the rad50 strain (AID 155);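 further: 0% = growth of vehicle-only cultures of the same strain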; conditions: S. cerevisiae rad50 strain growth inhibition; at 50.0 µM; active compounds read high
How it was run: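 Relative growth inhibition (compound vs vehicle) was measured in yeast with a defined repair-gene alteration.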

[2] = NCI Yeast Anticancer Drug Screen. Data for the mec2-1 strain (AID 157); conditions: S. cerevisiae mec2-1 strain, at 50.0 µM, active compounds read high
How it was run: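 Cells of the genetically defined mec2-1 yeast strain are incubated with test compound. Inhibition of growth is calculated against vehicle-treated controls.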

[3] = NCI Yeast Anticancer Drug Screen. Data for the sgs1 mgt1 strain (AID 161);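 further: 0% = growth of cultures given vehicle only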; conditions: S. cerevisiae sgs1 mgt1 strain, at 50.0 µM, active compounds read high
How it was run: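 Genetically altered yeast, compound exposure, growth inhibition relative to vehicle.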

[4] = NCI Yeast Anticancer Drug Screen. Data for the cln2 rad14 strain (AID 165);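 further: 0% = growth equal to vehicle treated cultures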; conditions: S. cerevisiae cln2 rad14 strain, at 50.0 µM, active compounds read high
How it was run: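 The screen exposed genetically defined yeast (cln2 rad14) to test compounds and scored growth inhibition relative to vehicle-treated controls.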

[5] = NCI Yeast Anticancer Drug Screen. Data for the bub3 strain (AID 167); conditions: S. cerevisiae bub3 mutant strain, at 50.0 µM, active compounds read high
How it was run: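 Screening used yeast with an engineered genetic alteration affecting cell cycle control. Compound-exposed cultures were compared with vehicle cultures, and reduced growth was taken as inhibition.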

[6] = NCI Yeast Anticancer Drug Screen. Data for the mlh1 rad18 strain (AID 175); conditions: S. cerevisiae mlh1 rad18 strain growth inhibition; at 50.0 µM; active compounds read high
How it was run: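 Compound-treated yeast growth, normalised to vehicle controls. Strain bears defined DNA repair mutations.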

Measured: growth inhibition

COc1ccc2nc(C)cc(N/N=C/c3cccc(C)n3)c2c1
inactive: [1] 3.95% | [2] -19.2% | [3] -1.55% | [4] -0.8% | [5] -29.8% | [6] -22.1%

CCC(=O)c1ccc(OC(=O)Nc2ccc(Cl)cc2[N+](=O)[O-])cc1
inactive: [1] 2.25% | [2] 42.8% | [3] 38.5% | [4] -0.75% | [5] 26.2% | [6] -124%

CCOC(=O)/C(C=Nc1c(C)n(C)n(-c2ccccc2)c1=O)=C(/C)O
inactive: [1] 19.7% | [2] 10.7% | [3] 11.7% | [4] 27.5% | [5] 10.8% | [6] 23.6%

O=c1[nH]c2ccccc2c(O)c1/C=N/C(=S)NCc1ccccc1
inactive: [1] -23.1% | [2] -23.8% | [3] 3.95% | [4] 0.2% | [5] 0.7% | [6] -37.2%

CCOC(=O)c1nc(SC)sc1NC(=O)c1ccc([N+](=O)[O-])cc1
inactive: [1] -11% | [2] -24.8% | [3] -30.8% | [4] 27.1% | [5] -14.7% | [6] -21.6%

CN1CCCC2C3=CC=C4CC(O)CCC4(C)C3CCC21C (stereo unspecified)
inactive: [1] 60.4% | [2] 21.5% | [3] 34.9% | [4] 14.5% | [5] 23.9% | [6] 35.5%

CNC1=C(Sc2ccc(Cl)cc2)C(=O)c2ccccc2C1=O
inactive: [1] -0.4% | [2] 19.4% | [3] 1.45% | [4] 3.25% | [5] 2.75% | [6] 0.35%

CCCCCOS(C)(=O)=O
inactive: [1] -4.6% | [2] -14.2% | [3] 4.85% | [4] -36.5% | [5] 0.55% | [6] -20.1%

CC(C)(C(=Nc1ccc([N+](=O)[O-])cc1)N1CCOCC1)c1ccccc1
inactive: [1] 9% | [2] 6.7% | [3] 5.05% | [4] 34.6% | [5] 32.1% | [6] 22.6%

COc1ccc(N2C(=O)C(=O)N(C)C2=O)c2ccccc12
inactive: [1] -15.1% | [2] -26.7% | [3] -2% | [4] 6.1% | [5] 2.85% | [6] -7.95%

CN1c2ccccc2Oc2ccc3ccccc3c21
inactive: [1] 13.8% | [2] -24.6% | [3] 0.95% | [4] -4.3% | [5] -8.2% | [6] 12.8%

CCOC(=O)C(c1ccsc1)C(C(=O)OCC)c1cccs1 (stereo unspecified)
inactive: [1] 3.3% | [2] 23.1% | [3] -4.95% | [4] -3.35% | [5] 25.6% | [6] 17%

Cc1ccc(C)c(NC(=O)OC/C=C/c2ccccc2)c1
inactive: [1] -1.2% | [2] 29.2% | [3] 19.9% | [4] -10.9% | [5] 26.7% | [6] 41.2%

O=C(C(=O)c1ccccc1)c1ccccc1
inactive: [1] 9.35% | [2] -0.75% | [3] 11.7% | [4] -22.1% | [5] 9.9% | [6] -1.15%

C=CCNc1ccc(Cl)cc1Cl
inactive: [1] -3.5% | [2] -6.25% | [3] -21.9% | [4] -54.4% | [5] -8.75% | [6] 12.6%

CC(NNC(=S)N1CCN(c2ccccn2)CC1)c1cccc[n+]1[O-] (stereo unspecified)
inactive: [1] 9.6% | [2] 5.4% | [3] 3.8% | [4] -11.2% | [5] 6.55% | [6] 11.9%

Cc1ncc([N+](=O)[O-])n1CCNCCCCn1ccnc1[N+](=O)[O-]
inactive: [1] -28.4% | [2] -21.6% | [3] -6.15% | [4] -23.7% | [5] -52.3% | [6] -17.9%

N[C@@H](Cc1ccccc1)C(=O)NCCNC(=O)[C@@H](N)Cc1ccccc1
inactive: [1] -13.1% | [2] -3.25% | [3] -8.85% | [4] 17.2% | [5] -0.7% | [6] 3.45%

O=C1c2c(O)cccc2C(C(=O)CCCCC(=O)C2c3cccc(O)c3C(=O)c3c(O)cccc32)c2cccc(O)c21
inactive: [1] 1.75% | [2] 15.2% | [3] 27.3% | [4] 17.1% | [5] 17.2% | [6] 1.05%

CC(C)(C)NC(=O)Oc1ccccc1C(N)=O
inactive: [1] 4.4% | [2] -3.45% | [3] -5.2% | [4] -78.4% | [5] 4.9% | [6] -11.7%

ClCC1CCC(CCl)CC1 (stereo unspecified)
inactive: [1] -31.6% | [2] -18.4% | [3] -15.2% | [4] -5.95% | [5] -21.7% | [6] -16.1%

O=C(N/N=C\c1ccncc1)Nc1ccc(N=Nc2ccccc2)cc1
inactive: [1] 13.2% | [2] 6.05% | [3] 17.6% | [4] -2.6% | [5] 5.9% | [6] 19.6%

CC1=CC(=O)C(=O)C2=C1OC1(C2)C(C)CCC2C3(C)CCC(O)C(C)(C)C3CCC21C (stereo unspecified)
active: [1] 86.5% | [2] 89.8% | [3] 89.1% | [4] 88.2% | [5] 86.3% | [6] 87.2%

O=C(CCC(=O)Nc1ccccc1[N+](=O)[O-])CC(=O)c1ccc(Br)cc1
inactive: [1] 4.85% | [2] 7.75% | [3] -2.95% | [4] 9.3% | [5] -13.1% | [6] 6.15%

[CH3][Ga]([CH3])[O]c1ccccc1C=O
inactive: [1] -3.6% | [2] -17.6% | [3] -10.8% | [4] -80.7% | [5] -30.3% | [6] -21.4%

N#CC(NNC(=O)Cc1ccccc1)c1ccccc1O (stereo unspecified)
inactive: [1] 0.8% | [2] -10% | [3] -2.05% | [4] -19.4% | [5] -21.7% | [6] -12.8%

c1ccc2c(c1)C1C3c4ccccc4C1C1C2C31
inactive: [1] 5.1% | [2] 12.1% | [3] -0.1% | [4] 2.6% | [5] 3.5% | [6] -2.8%

COc1ccc(C(=O)CC(=O)C2CCCCC2=O)cc1 (stereo unspecified)
inactive: [1] -12.5% | [2] -12.3% | [3] -3.4% | [4] -19.8% | [5] 19.3% | [6] -9.05%

OC1(CCC2OCCO2)c2ccccc2-c2ccccc21
inactive: [1] -3.9% | [2] 7.05% | [3] 7.85% | [4] 25.4% | [5] 15.8% | [6] 2.85%

O=c1ccocc1OC1OC(CO)C(O)C(O)C1O (stereo unspecified)
inactive: [1] -3.95% | [2] -26.4% | [3] -21.1% | [4] -1.35% | [5] -32.3% | [6] -23.1%

O=c1[nH]c(=S)c2ncn(C3OC(CO)C(O)C3O)c2[nH]1 (stereo unspecified)
inactive: [1] -0.5% | [2] -13.7% | [3] -11.1% | [4] 4.4% | [5] -1.1% | [6] 11.8%

O=C1CN(CCCO)CC(=O)N2Cc3ccccc3CN12
inactive: [1] -8.95% | [2] 4.55% | [3] -18.7% | [4] -10% | [5] -6.85% | [6] -11.3%

O=C1c2cc(Cl)ccc2-n2c(noc2=O)C2CSCN12 (stereo unspecified)
inactive: [1] -8% | [2] -10.3% | [3] -21% | [4] 8.85% | [5] -18.3% | [6] 11.6%

NC(=O)COc1ncc(Cl)cc1Cl
inactive: [1] 4.05% | [2] -6.45% | [3] 3.15% | [4] -19.4% | [5] 4.4% | [6] 3.35%

CC(=O)Oc1ccccc1C#CC(=O)O
inactive: [1] 17.3% | [2] 25.6% | [3] 34% | [4] -1.2% | [5] -0.7% | [6] 15.4%

CCCc1c(C)nc2scc(-c3ccccc3)n2c1=O
inactive: [1] 38.7% | [2] 16.5% | [3] 55.1% | [4] 37.4% | [5] 39.4% | [6] 34%

O=S(=O)(SC(S(=O)(=O)c1ccccc1)S(=O)(=O)c1ccccc1)c1ccccc1
inactive: [1] 13.2% | [2] 9.35% | [3] 39.4% | [4] 1% | [6] 39.2%
active: [5] 72.6%

O=[N+]([O-])c1cc(S(=O)(=O)O)cc(S(=O)(=O)O)c1O
inactive: [1] 12.6% | [2] 2.6% | [3] 13.2% | [4] 19.6% | [5] 16.5% | [6] 18.1%

C#CCI
inactive: [1] 20.9% | [2] 6.5% | [3] 6.95% | [4] 33.9% | [5] 7.35% | [6] 17.5%

Fc1ccc(Cl)c(-c2nc3ccccc3[nH]2)c1
inactive: [1] 14.2% | [2] 15.4% | [3] 2.85% | [4] 2.35% | [5] -1.5% | [6] 47.3%

CC(C)(NC(=O)OCc1ccccc1)C(=O)NC(Cc1ccccc1)C(=O)NN (stereo unspecified) (Cbz-[Aib]-[ξF]-NHNH2)
inactive: [1] 0.55% | [2] 7.35% | [3] 7% | [4] 20.9% | [5] 15.4% | [6] -20.1%
